PubChem BioAssay (NCATS)
The source made the active and inactive calls. The call rests on the fitted dose curve; in most records, active means well fitted curve in the direction sought with a large enough effect; inconclusive means small, poorly fitted or top-dose-only effect, or effect the other way, or another doubt; inactive means no such curve, though single readings can be large or run the other way.

Assay: Inducers of the Endoplasmic Reticulum Stress Response (ERSR) in human glioma: Validation (AID 504836); further: 0% is about no effect
Conditions: human glioma cells, ER stress response reporter; series mostly up to 38.3 µM; activation: at the top concentration
Text: Primary protein unfolding takes place for many diseases, including diabetes and hypoxia, , and triggers a reaction in the cells called ER stress response (ERSR). ). ERSR is designed as a repair mechanism, but ultimately leads to cell death via apoptosis if conditions triggering protein unfolding persist (1). The molecular clue to ERSR activation is the enhancement of the expression of key molecular chaperones, including the glucose regulated protein (GRP) 78. GRP78 is the main sensor for protein folding and the main actuator of the ERSR.
In a collaboration between the Southern Research Institute and the NIH Chemical Genomics Center, a cell based screen was developed that reliably uses GRP78 as a sensor to identify small molecules as inducers of ERSR. In resting conditions, GRP78 binds proteins and acts as a natural repressor. Once unfolded proteins are present in the ER, GRP78 releases some of the repressors and binds to the unfolded proteins. The release of the repressors executes the ERSR program. Using a human glioma cell line in a miniaturized, luminescent format, a high-throughput screen was developed to identify actuators of the ERSR.
(1) Soboloff, J. and S. A. Berger (2002). "Sustained ER Ca2+ depletion suppresses protein synthesis and induces activation-enhanced cell death in mast cells." J Biol Chem 277(16): 13812-20.
NIH Chemical Genomics Center [NCGC]
NIH Molecular Libraries Probe Centers Network [MLPCN]
Assay Submitter (PI): Maurizio Grimaldi, Southern Research Institute
Stable transfected human glioma cell line, U87-MG, are dispensed at density 1000 cells/well into Greiner white solid bottom 1536-well assay plates. Compounds are transferred via Kalypsys pin tool equipped with 1536-pin array (10nl slotted pins, V&P Scientific, San Diego, CA). The assay plates will be incubated for 16 hours and developed by adding appropriate quantities of the Promega Bright Glo reagent. The plates will be incubated at room temperature for 10 minutes prior to being transferred into a ViewLux high-throughput CCD imager (PerkinElmer), wherein end-point measurements of luminescence are acquired.

SMILES	activation
O=C(CCCCCN1CCN(c2ccccc2-c2ccccc2)CC1)NC1CCCc2ccccc21 (stereo unspecified)	-1.23% (inactive)
Cc1cc(NC2CCCCC2)nc(-n2nc(C)cc2C)n1	-3.1% (inactive)
NC(N)=NC(=O)c1nc(Cl)c(N2CCCCCC2)nc1N	0.786% (inactive)
CC[C@@H](C)[C@H]1O[C@]2(CC[C@H]1C)C[C@@H]1C[C@@H](CC=C(C)[C@@H](O[C@H]3C[C@H](OC)[C@@H](O[C@H]4C[C@H](OC)[C@@H](O)[C@H](C)O4)[C@H](C)O3)[C@@H](C)C=CC=C3CO[C@@H]4[C@H](O)C(C)=C[C@@H](C(=O)O1)[C@]34O)O2	-6.8% (inactive)
CSc1ccccc1N1CCN(CCCCCC(=O)NC2CCCc3ccccc32)CC1 (stereo unspecified)	-2.47% (inactive)
Cc1ccccc1/C=C/C1=NCCN1	-4.43% (inactive)
CCCCCCCC/C=C\CCCCCCCC(=O)NCCc1ccc(O)c(O)c1	-0.962% (inactive)
CC[C@@H](CO)Nc1nc(NCc2ccccc2)c2ncn(C(C)C)c2n1	-4.52% (inactive)
[N-]=[N+]=Nc1ccc(C(=O)CSC[C@H](NC(=O)CC[C@H](N)C(=O)O)C(=O)NCC(=O)O)cc1	0.912% (inactive)
NS(=O)(=O)C#Cc1ccccc1	-11.6% (inactive)
O=C1c2ccccc2C(=O)c2c(NCCc3ccc(O)cc3)ccc(NCCc3ccc(O)cc3)c21	-9.57% (inactive)
COc1ccccc1N1CCN(CCN(C(=O)c2ccc(I)cc2)c2ccccn2)CC1	0.935% (inactive)
CCN(c1nc(N)c(C(=O)N=C(N)N)nc1Cl)C(C)C	-1.85% (inactive)
COc1ccccc1N1CCN(CCCCNS(=O)(=O)c2cccc3c(N(C)C)cccc23)CC1	4.66% (inactive)
O=C1C(SCCO)=C(SCCO)C(=O)c2ccccc21	-11.8% (inactive)
CC(C)(C)c1ccc(/C=C/C(=O)Nc2ccc3c(c2)OCCO3)cc1	6.13% (inactive)

SMILES	activation
Nc1ncnc2c1c(-c1ccc(Oc3ccccc3)cc1)cn2C1CCCC1	-3.09% (inactive)
C=CCc1cccc(C=NNC(=O)CN2CCN(Cc3ccccc3)CC2)c1O	-1.84% (inactive)
CC#CCOC(=O)c1c(C)nc2sc3c(c2c1N)CCC(O)C3 (stereo unspecified)	-2.64% (inactive)
O=C(c1ccc(Cl)cc1)N1CCN(c2ccc([N+](=O)[O-])c3ncccc23)CC1	0.014% (inactive)
CC(C)(C)c1cc(/C=C(\C#N)C(N)=S)cc(C(C)(C)C)c1O	-7.65% (inactive)
COC1=C(OC)C(=O)c2ccccc2C1=O	-3.47% (inactive)
Oc1ccc(/C=C/c2ccc(/C=C/c3ccc(O)cc3)c(Br)c2)cc1	1.07% (inactive)
CC1(C)C(=O)N(CCN2CCC(C(=O)c3ccc(F)cc3)CC2)c2ccccc21	-0.181% (inactive)
C=C1C(=O)O[C@@H]2[C@H]3O[C@]3(C)CCC=C(C)CC[C@@H]12	-11.7% (inactive)
C1CCC(N=C(NC23CC4CC(CC(C4)C2)C3)N2CCOCC2)CC1	0.37% (inactive)
Cc1cc2c(cc1Cl)N(C(=O)Nc1ccc(Oc3cccnc3C)nc1)CC2	-1.57% (inactive)
CCCCOC(=O)NS(=O)(=O)c1sc(CC(C)C)cc1-c1ccc(Cn2c(CC)nc3c(C)cc(C)nc32)cc1	6.38% (inactive)
c1cnc2c(c1)ccc1cccnc12	-3.16% (inactive)
O=[N+]([O-])c1ccc2c(c1)S(=O)(=O)C=C2	-11.5% (inactive)
COc1ccccc1CNCCCCCCNCCCCCCCCNCCCCCCNCc1ccccc1OC	-4.85% (inactive)
